Source: PubChem BioAssay
DT40 TDP1 no CPT = qHTS for Inhibitors of human tyrosyl-DNA phosphodiesterase 1 (TDP1): qHTS in cells in absence of CPT. DT40 Tdp1-/- hTDP1 cells, no CPT, ATP luminescence, 48 h. Potency, µM (titrated, usually from 46.2 µM), inactives show at the highest dose activity change, negative = growth inhibition, hits mostly inhibitors. actives 15% (n = 420,000); further: nearly all actives have a fitted effect of over 55% in size
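Chicken DT40 Tdp1-/- cells complemented with human TDP1, screened without camptothecin (DMSO vehicle only), 400 cells/well. Compounds pin-transferred, cells incubated at 37 °C for at least 48 hr. Growth read as ATP-dependent luminescence (CellTiter-Glo, 30 min at RT).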
HT1080 IDH1KD tx = kills HT-1080 cells with IDH1 knockdown. HT-1080 IDH1 knockdown viability, ATP luminescence, 48 h. Potency, µM (series often up to 46.1 µM), without a hit: at the top dose activity, negative = toxicity, hits mostly cytotoxic. actives 2% (n = 360,000). AID 686971;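 further: 0% = DMSO wells and -100% = cell-free medium wells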
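In this qHTS, HT-1080 cells depleted of IDH1 are exposed for 48 h at 37 °C to compound titrations. Toxicity is scored from CellTiter-Glo luminescence, with DMSO as full viability and medium alone as none.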
TDP1 cell CPT = growth inhibition of DT40 Tdp1-/-;hTDP1 cells with camptothecin (screen for TDP1 inhibitors); actives 12% (n = 420,000); chicken DT40 Tdp1-/-;hTDP1 cells + 20 nM CPT, ATP luminescence, 48 h; Potency, µM (top dose mostly 46.2 µM), without a hit: top-dose activity change, negative = growth inhibition, usual class: inhibitors; further: nearly all actives have a fitted effect of over 55% in size
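Chicken DT40 Tdp1-/- cells complemented with human TDP1, 400 cells/well, exposed to compounds plus 20 nM camptothecin for at least 48 h at 37 C; viability read as ATP content by CellTiter-Glo luminescence.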
HT1080NT lethal = kills 2HG-producing HT-1080-NT fibrosarcoma cells; HT-1080-NT fibrosarcoma viability, CellTiter-Glo ATP luminescence, 48 h; Potency, µM (highest dose often 46.1 µM), inactives show top-dose activity, negative = less viability, most hits filed as cytotoxic; actives 1.6% (n = 360,000); AID 686970;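 further: NT is the 2HG producing partner of a matched IDH1 knockdown line; 0% = DMSO-treated cells and -100% = media-only wells without cells; nearly all actives have a fitted effect of over 55% in size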
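750 cells/well, RPMI + 5% FBS; 2 h settle, compound pin-transfer, 48 h at 37 degrees C. CellTiter-Glo 10 min RT, luminescence. Normalized to DMSO and media-only wells.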
KB-V1 cytotox = kills drug-selected multidrug resistant KB-V1 cells. KB-V1 MDR cells viability, CellTiter-Glo, 72 h. AID 1347076. Potency, µM (doses to about 46.1 µM), usual class: cytotoxic. actives 3.4% (n = 400,000); further: nearly all actives have a fitted effect of over 60% in size
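qHTS viability screen in drug-selected KB-V1 MDR cells: 72 h compound treatment at 37 degrees C, ATP luminescence end point.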
KB-3-1 tox = kills parental KB-3-1 adenocarcinoma cells; KB-3-1 viability, CellTiter-Glo ATP luminescence, 72 h; actives 1.4% (n = 400,000); Potency, µM (titrated, usually from 46.1 µM), actives largely listed as cytotoxic; further: nearly all actives have a fitted effect of over 60% in size
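Cytotoxicity measured as CellTiter-Glo luminescence after 72 h at 37 C. Compound titrations were pinned onto drug-naive KB-3-1 parental adenocarcinoma cells grown in DMEM with 10% FBS, and normalized data fitted to concentration-response curves.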
Numbers without * were called inactive; i = inactive; ? = inconclusive; . = no result given; [ ] = dose if it differs, or a comment. Only some compounds are listed: those with a hit (about 19% of all), similar ones and a draw of the others. The call rests on the fitted dose curve; in most records, active means well fitted curve in the direction sought with a large enough effect; inconclusive means small, poorly fitted or top-dose-only effect, or another doubt; inactive means no such curve, though single readings can be large; an effect the other way counts as inactive or inconclusive. Unless noted, on the % scale 0 is the no-effect control and ±100 the full control effect; potency means the concentration at half of the fitted maximal effect.

SMILES	DT40 TDP1 no CPT	HT1080 IDH1KD tx	TDP1 cell CPT	HT1080NT lethal	KB-V1 cytotox	KB-3-1 tox
O=C1NC(Cc2ccccc2)c2nc3ccc(F)cc3c(=O)n2-c2ncccc21 (configuration not stated)	20.6µM*	-7.6%	?	-2.2%	i	i
CCn1c(SCC(=O)NCCc2ccccc2)nnc1-c1cccs1	-8.0%	4.6%	-15.7%	-4.5%	20.6µM*	i
O=C(Cn1nnc(-c2ccccc2Cl)n1)Nc1cccc(S(=O)(=O)N2CCCC2)c1	20.6µM*	-27.0%	23.1µM*	?	?	i
O=C(Nc1cc(F)ccc1F)C1COc2ccccc2C1 (configuration not stated)	-11.2%	.	-21.5%	.	i	i
Cc1nc2ncnn2c(C)c1CCC(=O)NCc1ccc(Cl)cc1	-0.4%	.	2.9%	.	?	i
CCCCN1CC(COCc2ccccc2)Oc2cccc(Oc3ccccc3)c2S1(=O)=O (configuration not stated)	18.4µM*	-1.3%	?	-5.9%	i	?
O=S(=O)(Nc1cccnc1)c1cccnc1	0.5%	4.7%	-0.9%	-0.9%	i	?
Cc1nonc1C(=O)N1CCCC(Nc2ccc(C(C)C)cc2)C1 (configuration not stated)	2.31µM*	19.8%	33.2%	3.2%	?	i
COc1cc(C(CC(=O)Nc2ccc(C)cn2)N2Cc3ccccc3C2=O)cc(OC)c1OC (configuration not stated)	-11.6%	15.9%	2.7%	?	i	i
Cc1ccc(C)c(-c2ccc(=O)n(Cc3cccc(Br)c3)n2)c1	?	?	-17.8%	?	i	i
COc1ccccc1N(C)S(=O)(=O)c1ccc(C(=O)N2CCCC(C(F)(F)F)C2)cc1 (configuration not stated)	18.4µM*	-0.4%	?	-12.8%	i	i
Cc1ccc(-c2nn(-c3ccc(F)cc3)cc2C(=O)N(C)CC(=O)Nc2ccc(N3CCOCC3)cc2)cc1	14.6µM*	-6.0%	?	-6.6%	i	i
O=C(Cn1cnc([N+](=O)[O-])c1)Nc1cc(Oc2ccc(Cl)cc2Cl)cc([N+](=O)[O-])c1	16.4µM*	?	16.4µM*	20.6µM*	i	?
O=C1NC(=O)c2cc(Br)cc3cccc1c23	-18.3%	?	-1.8%	9.2%	?	i
O=C(C[N+]1(CCO)CCOCC1)c1cccc2ccccc12	1.2%	.	3.5%	.	?	?
O=C1CCCC[C@@H](CO)[C@H](O)C[C@H](c2ccccc2)O1	-11.3%	-5.4%	1.8%	-6.1%	i	i
O=C(CC1(O)C(=O)Nc2ccccc21)c1cccc(-n2cccc2)c1 (configuration not stated)	4.9%	10.3%	-9.0%	-0.6%	i	i
CCOc1ccc(CNS(=O)(=O)c2cc3c(cc2C)NC(=O)CO3)cc1OC	-4.1%	.	-12.4%	.	i	i
CCOC(=O)c1c(-c2ccccc2)csc1NC(=O)c1nc(SCC)ncc1Cl	?	.	-9.5%	.	i	i
O=C1C=Cc2cccc3ccc(O)c1c23	14.6µM*	?	23.1µM*	?	?	?
CN(C)c1ccc(-c2ccc([C@H]3[C@@H]4C=CCC[C@@]4(C)C(=O)N3Cc3ccccc3)c(F)c2)cc1	18.4µM*	?	23.1µM*	?	?	?
CN(C)c1ncnc2c1ncn2C1OC(CO)C(O)C1O (configuration not stated)	2.91µM*	13µM*	2.91µM*	13µM*	?	8.2µM*
CCOC(=O)C1=CC[C@@H](c2cc3cc(OC)ccc3n2C)N(S(=O)(=O)c2ccc(C)cc2)[C@H]1C(=O)OCC	?	-3.7%	?	3.5%	i	i
Cc1c(CCCl)c(Cl)n2c(nc3ccccc32)c1C#N	0.651µM*	2.31µM*	0.92µM*	2.59µM*	1.64µM*	2.06µM*
COC(=O)c1ccccc1NC(=O)CSc1nc(C)c(Cl)c(C)c1C#N	-25.2%	.	-18.4%	.	?	?
SMILES	DT40 TDP1 no CPT	HT1080 IDH1KD tx	TDP1 cell CPT	HT1080NT lethal	KB-V1 cytotox	KB-3-1 tox
CCN(CC)C(=O)[C@H]1C[C@H](CC(=O)NCCc2ccccn2)C(=O)N2CCc3c([nH]c4ccc(Cl)cc34)[C@]12C	20.6µM*	-2.2%	?	-0.1%	i	i
N=C1C=CC(=C(c2ccc(N)cc2)c2ccc(N)cc2)C=C1	3.26µM*	7.31µM*	2.91µM*	23.1µM*	i	3.66µM*
COc1ccc(OCC(=O)Nc2cccc(-c3nc4ccccc4[nH]3)c2)cc1	?	?	14.6µM*	3.2%[9.24 µM]	?	i
Cc1c(C(=O)/C=C/c2ccccc2F)c2cc(O)ccc2n1C	?	3.5%	-16.6%	3.8%	i	i
CCOc1ccccc1NC(=O)CN1C(=O)COc2ccc(S(=O)(=O)N3CCCCCC3)cc21	20.6µM*	.	?	.	.	.
CCN1CCN(c2ncc(C(=O)Nc3c(F)cc(F)cc3Br)c3ccccc23)CC1	15.8µM*	?	14.1µM*	?	i	i
O=C(NCCn1ccc2ccccc21)c1ccc(S(=O)(=O)N2CCCCC2)cc1	23.1µM*	-11.5%	?	-15.5%	i	i
COc1ccc(C2CC(=O)c3c(O)cc(O)cc3O2)cc1O (configuration not stated)	?	14.8%	-6.3%	0.0%	i	i
N/C(=N\OC(=O)c1ccc(Cl)c([N+](=O)[O-])c1)c1ccccn1	-20.0%	16.4µM*	-4.9%	?	i	i
COc1ccc(CNC(=O)c2ccc3nc(CCc4ccccc4)oc3c2)cc1	-23.3%	.	?	.	i	i
CSc1ccc(/C=C/C(=O)N2CCN(c3ccccn3)CC2)cc1	-23.2%	20.6%	-21.8%	20.5%	i	i
